From the supplement of paper PMC5499739
Whole data set: some 16,000 sequences, median “Z-score” near -0.37, cut for the highest 2% near 3.2. This excerpt belongs to a sample that is enriched for the highest values.

Test system: RBM10 RRM1-ZnF (GST-tagged construct)
Experiment: RNAcompete 7-mer binding Z-score; higher = stronger binding preference
Summary of the method: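 GST-tagged RBM10 constructs (20 pmol) and a designed pool of 241 399 RNAs up to 41 nt (1.5 nmol) were allowed to bind for 30 min at 4°C in 1 ml Hepes pH 7.8 buffer with glutathione Sepharose beads. After four 2-min washes at 4°C, bound RNA was identified by microarray hybridisation. Enrichment was scored per heptamer motif as a one-sided Z-score across the probes containing it.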

Sequence | RNAcompete 7-mer binding Z-score
AGAAGUA | 0.173
UUGGGAA | 2.12
GUAGGUA | 2.15
CUGUACU | -0.743
UGACCCC | -0.246
AGCGGAC | 1.16
CAGGGUU | 2.15
GCUGGGU | 2.3
AUUGAGG | 1.63
UGUUGAG | 0.716
CCCUGUG | -0.327
GGACUAU | 0.000789
GUGGGCA | 3.06
GGGCAGA | 2.45
GGGGGGG | 3.4
CCCUUCA | -0.776
GGGGAUG | 4.52
AUGGGCG | 2.86
UGGGGUC | 2.57
GUCGGAA | 0.8
UGGGAAG | 4.03
UAACUAU | -0.617
AUUUAAG | -0.298
UUGGCGA | 0.605
GGGGGUU | 3.67

Sequence | RNAcompete 7-mer binding Z-score
AGUAGGC | 0.975
UAAUGGA | 1.93
GCAGGCA | 0.495
AGCUAAG | -0.035
AGCGGGA | 3.31
CUGCGCU | -0.633
GAUGGGG | 4.43
GGGGGAG | 3.22
AAGGGUA | 4.59
UAAUGCA | -0.386
CCCGAGG | 0.384
UGGGGAC | 3.17
UUUCGUC | -0.811
AGCUUAC | -0.639
GGGGUCA | 2.86
GGGAGGG | 4.74
GAGGGAC | 2.06
UGAAGGG | 3.82
CGUAUUU | -0.769
UCUAUAC | -0.821
CAGCGGG | 2.5
GCGCCCC | -0.0934
CAAAGGU | 1.15
CGGGUGG | 3.64
AGGGGUC | 1.98

Sequence | RNAcompete 7-mer binding Z-score
CCUCCUC | -0.542
AAUGGCU | 0.303
AAAGGUU | 3.12
GAGGGGU | 3.59
UGGGGGU | 3.87
GGUGCGG | 2.92
GAUGGAG | 3.52
GAUGGAA | 3.36
UGAAGGC | 1
CCUGCGG | 0.27
GAUCCUC | -0.883
AAGCAUG | -0.035
CCACGUA | -0.578
GAGCGGG | 3.61
GGCGGGC | 2.11
AGGGGAC | 2.18
CUGGGAG | 1.66
UUUCGAA | -0.678
CGGUAGG | 1.82
GGGCGAC | 1.81
UGGUGGU | 2.8
AAAGGAC | 2.39
GUGGAGG | 3.91
UAGUUAA | -0.373
CAGGAGA | 1.93

Sequence | RNAcompete 7-mer binding Z-score
CGGGAGG | 3.02
CGGUGAA | 0.595
CCUUAUA | -0.87
AAGGUAG | 3.69
CGGUGAG | 1.42
UGGAGGU | 2.84
UGUACUA | -0.415
ACAGCGA | -0.0674
UGUAAAG | 0.173
UUGAGGA | 1.14
GGGAAUG | 3.93
GAUGGUC | 0.563
GGGCAGC | 1.32
UGAAGAA | 0.228
GUGGCGG | 3.26
AGGAAGA | 1.7
CGUGCUG | -0.149
UGUGGGC | 2.06
GAGUUAA | 0.29
AGGGUUG | 3.8
UUGGGUC | 1.04
GUAUGGA | 2.12
AGAUGGU | 1.71
UAUAGGC | 0.196
GCGAGGA | 1.93

Sequence | RNAcompete 7-mer binding Z-score
UAGGGGA | 3.71
GGGAAUU | 2.4
GGUGAGG | 4.5
GAGGUGA | 2.56
CACUCGC | -0.604
CACGUGG | 0.566
UUAGGCU | 0.095
GAUAUGC | -0.0577
GGAAAAG | 3.24
UGGUGAU | 1.2
UUGAGGC | 0.115
CCAGGGG | 1.46
AAUUUCG | -0.607
GUGGGUU | 3.11
GGGUUAC | 2.16
CGGGGAU | 2.5
AAGGUUG | 3.49
CGAACAU | -0.503
AUGUGGG | 3.84
GAUGUUA | -0.116
GUCGUAG | 0.056
AUCUUAU | -0.863
AAACCUC | -0.802
AUUGGGU | 2.9
GAGGUGC | 1.81

Sequence | RNAcompete 7-mer binding Z-score
GCAUUUG | -0.477
UAUGGGU | 2.81
ACAUUGG | 0.553
GGGAGGC | 2.92
UUUUCUU | -0.772
GAGGGUU | 3.03
CUGAGGG | 1.81
AUACAUA | -0.269
AGGGGGC | 1.83
CUGGGGC | 0.901
GGACGUA | 0.833
AAGGGGA | 4.47
UGUACAU | -0.422
AGGGAAG | 4.53
GGUAGGC | 1.92
UAUCGAU | -0.513
CUACAAC | -0.668
UGUCGUA | -0.311
GGGGGUA | 3.99
GUAUCUC | -0.594
UGUGCCA | -0.542
AUGGAAC | 1.99
GCAAAAC | -0.0902
CUUAGUG | -0.282
GUUAGGG | 3.73

Sequence | RNAcompete 7-mer binding Z-score
CCUAGUG | -0.266
UUCGUAA | -0.802
CUACUGA | -0.659
CGGGGGU | 3.46
AAUAUGG | 1.09
CAGGGGU | 3.01
AGGUAGC | 0.803
UGAUGGU | 1.87
UUACAAA | -0.305
GUAUGGG | 4.25
CACCGCG | 0.069
CGGGGUU | 2.77
GCAGCGC | -0.178
GUCGGCU | -0.0252
UGUAGAG | 0.923
CAUAAGG | 0.335
UGGAGUG | 3.08
UGUGGGA | 2.87
UUUGCUC | -0.867
GGACAAU | 0.927
GUGAAGG | 3.74
UGCUGUG | -0.119
AUACAAU | -0.539
AGGGUUU | 2.56
AUCUAAC | -0.681

Sequence | RNAcompete 7-mer binding Z-score
GGACAGG | 3.3
CUAUGGG | 1.13
AGGGACG | 2.13
GUGGUGC | 1.76
GGGUGAU | 3.22
UGGAUGG | 4.14
GAGGGAA | 3.42
UGGGUAC | 2.69
AGGAUGG | 3.77
AUAGAGG | 1.55
AGCUGUU | -0.737
UACCCAG | -0.659
ACAGGCC | -0.0512
CAUAAGA | -0.513
CCUAAGG | -0.344
CGUAUGC | -0.542
GAACCAG | -0.0934
AGAUAGG | 2.44
UGGGAUG | 3.61
GAGCGAC | 0.192
GUGAGGG | 3.75
AACGGAC | 0.413
CGGGGAA | 2.71
AAGGCCA | -0.00896
GCGACCC | -0.545

Sequence | RNAcompete 7-mer binding Z-score
UCAGAUC | -0.604
AUAAGGU | 1.72
GUCAGCC | -0.448
GGGUGCG | 2.96
UUAUCAG | -0.399
AGGAGGU | 2.47
ACCCGGU | -0.415
UUGGGGG | 3.56
CGGGUCU | 0.339
AGAUGUG | 0.936
UAGGGUG | 4.81
UAUAUAA | -0.519
GGAGAAG | 3.36
GCACACU | -0.295
GAACGGU | 1.64
GGGGUGG | 4.71
CGUUUGG | 0.296
GGUAGGG | 4.7
UAGGGCG | 2.22
ACGCUCU | -0.688
